Assay results as given in PubChem BioAssay (EPA / NIEHS).
Active and inactive are the calls of the source. Rule for the calls: active = hit-call score of the fitted dose curve at least 0.9, where 1 is the maximum; inactive = score below 0.9.

Tests used:
Details in all cases: mRNA level, 48 h; actives raise or lower the signal
[1] = read-out: Cytochrome P450 (CYP2B6), CYP2B6 (gene 1555); test: LTEA_HepaRG_CYP2B6: Life Technologies and Expression Analysis (LTEA) Assay for Cytochrome P450 (CYP2B6) using HepaRG (AID 2283481)
In short: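 CYP2B6 transcript level quantified by qRT-PCR against three housekeeping genes, fitted bidirectionally relative to DMSO. HepaRG cultures received chemicals for 48 h, 8-point half-log series from 100 uM in 0.5% DMSO, duplicate wells, serum-free induction medium.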

[2] = read-out: Cytochrome P450 2C19 (Homo sapiens) (UniProt P33261); test: LTEA_HepaRG_CYP2C19: Life Technologies and Expression Analysis (LTEA) Assay for CYP2C19 using HepaRG (AID 2283482)
In short: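 CYP2C19 transcript levels by qRT-PCR, normalized to three housekeeping genes, in HepaRG cells after 48 h chemical exposure. Eight-point half-log series topping at 100 uM, 0.5% DMSO vehicle. Increases and decreases both fitted against DMSO.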

[3] = read-out: CYP2C8 (gene 1558); test: LTEA_HepaRG_CYP2C8: Life Technologies and Expression Analysis (LTEA) Assay for CYP2C8 using HepaRG (AID 2283483)
In short: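 HepaRG (human liver line), 48 h chemical exposure, 8-pt half-log series from 100 uM, 0.5% DMSO vehicle. Readout: CYP2C8 transcript by qRT-PCR, housekeeping-normalized. Bidirectional fit vs DMSO baseline.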

[4] = read-out: CYP2C9 (gene 1559); test: LTEA_HepaRG_CYP2C9: Life Technologies and Expression Analysis (LTEA) Assay for CYP2C9 using HepaRG (AID 2283484)
In short: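 HepaRG, 48 h dosing, 8-pt half-log series, top 100 uM, 0.5% DMSO vehicle. Read-out: CYP2C9 transcript by TaqMan qRT-PCR, housekeeping-normalized (ACTB/GAPDH/POLR2A). Gain or loss fitted vs DMSO baseline.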

[5] = read-out: CYP2E1 (gene 1571); test: LTEA_HepaRG_CYP2E1: Life Technologies and Expression Analysis (LTEA) Assay for CYP2E1 using HepaRG (AID 2283485)
In short: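 Assay uses 48 h exposure of HepaRG hepatic cells, eight concentrations to 100 uM. Expression of CYP2E1 is quantified by TaqMan qRT-PCR with ACTB, GAPDH and POLR2A normalization; curves fitted in both directions relative to vehicle.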

[6] = read-out: CYP4A11 (gene 1579); test: LTEA_HepaRG_CYP4A11: Life Technologies and Expression Analysis (LTEA) Assay for CYP4A11 using HepaRG (AID 2283486)
In short: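 Readout is CYP4A11 transcript level by qRT-PCR, normalized to three housekeeping genes and fitted bidirectionally against 0.5% DMSO. Human HepaRG cells were treated 48 h, in duplicate, with an 8-point half-log series topping at 100 uM.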

[7] = read-out: Cytochrome P450 3A4 (Homo sapiens) (UniProt P08684); test: LTEA_HepaRG_CYP3A4: Life Technologies and Expression Analysis (LTEA) Assay for CYP3A4 using HepaRG (AID 2283487)
In short: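 HepaRG, 48 h exposure, 8-pt CRC from 100 uM (half-log), 0.5% DMSO, duplicates; serum-free induction medium. Readout: CYP3A4 mRNA, qRT-PCR, ACTB/GAPDH/POLR2A normalization. Bidirectional fit vs DMSO.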

[8] = read-out: DNA damage-inducible transcript 3 (DDIT3), DDIT3 (gene 1649); test: LTEA_HepaRG_DDIT3: Life Technologies and Expression Analysis (LTEA) Assay for DNA damage-inducible transcript 3 (DDIT3) using HepaRG (AID 2283488)
In short: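 Eight-point concentration-response (100 uM highest, half-log dilutions) in HepaRG, 48 h, duplicate wells. Endpoint: qRT-PCR mRNA, normalized (ACTB, GAPDH, POLR2A), bidirectional fitting with DMSO as baseline.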

[9] = read-out: Pro-epidermal growth factor (Homo sapiens) (UniProt P01133); test: LTEA_HepaRG_EGF: Life Technologies and Expression Analysis (LTEA) Assay for Epidermal growth factor (EGF) using HepaRG (AID 2283489)
In short: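 EGF transcript measured by Fluidigm TaqMan qRT-PCR with three housekeeping genes for normalization, 48 h after dosing HepaRG cultures in duplicate (top 100 uM, half-log steps, 0.5% DMSO vehicle). Gain or loss relative to DMSO fitted.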

[10] = read-out: Early growth response protein 1 (EGR1) transcription factor, EGR1 (gene 1958); test: LTEA_HepaRG_EGR1: Life Technologies and Expression Analysis (LTEA) Assay for Early growth response protein 1 (EGR1) transcription factor using HepaRG (AID 2283490)
In short: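 HepaRG, 48 h exposure, 8-pt half-log series from 100 uM, 0.5% DMSO vehicle; EGR1 transcript by TaqMan qRT-PCR (Fluidigm array), housekeeping-normalized; bidirectional fit relative to DMSO baseline.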

[11] = read-out: Ezrin (EZR), EZR (gene 7430); test: LTEA_HepaRG_EZR: Life Technologies and Expression Analysis (LTEA) Assay for Ezrin (EZR) using HepaRG (AID 2283491)
In short: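 Read-out is EZR transcript level by qRT-PCR, normalized to three housekeeping genes and fitted bidirectionally against the DMSO control. Human HepaRG cells received test chemicals for 48 h at eight half-log concentrations up to 100 uM in 0.5% DMSO.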

[12] = read-out: Cytochrome P450 3A7 (Homo sapiens) (UniProt P24462); test: LTEA_HepaRG_CYP3A7: Life Technologies and Expression Analysis (LTEA) Assay for CYP3A7 using HepaRG (AID 2283492)
In short: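 CYP3A7 transcript measured by qRT-PCR (ACTB, GAPDH, POLR2A normalization) after 48 h chemical exposure of HepaRG cells in duplicate. Eight half-log concentrations, maximum 100 uM, 0.5% DMSO vehicle; bidirectional curve fitting against DMSO baseline.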

[13] = read-out: CYP3A5 (gene 1577); test: LTEA_HepaRG_CYP3A5: Life Technologies and Expression Analysis (LTEA) Assay for CYP3A5 using HepaRG (AID 2283493)
In short: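 Readout was CYP3A5 mRNA by qRT-PCR. HepaRG cultures were exposed for 48 h in serum-free induction medium to chemicals at up to 100 uM, and responses were fitted in both directions relative to DMSO vehicle.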

[14] = read-out: Fatty Acid-Binding Protein 1 (FABP1), FABP1 (gene 2168); test: LTEA_HepaRG_FABP1: Life Technologies and Expression Analysis (LTEA) Assay for Fatty Acid-Binding Protein 1 (FABP1) using HepaRG (AID 2283494)
In short: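 qRT-PCR readout of FABP1 transcript (normalized to three housekeeping genes) after 48 h chemical exposure of HepaRG cells; eight concentrations, half-log steps, max 100 uM, 0.5% DMSO vehicle; gain or loss fitted relative to DMSO baseline.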

[15] = read-out: Cytochrome P450 4A22 (Homo sapiens) (UniProt Q5TCH4); test: LTEA_HepaRG_CYP4A22: Life Technologies and Expression Analysis (LTEA) Assay for Cytochrome P450 4A22 (CYP4A22) using HepaRG (AID 2283495)
In short: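 Gene expression measured by qRT-PCR against three housekeeping genes (ACTB, GAPDH, POLR2A), with gain or loss fitted relative to 0.5% DMSO vehicle. HepaRG cultures received 48 h chemical treatment, top concentration 100 uM, half-log steps, duplicate wells.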

[16] = read-out: Cytochrome P450 7A1 (Homo sapiens) (UniProt P22680); test: LTEA_HepaRG_CYP7A1: Life Technologies and Expression Analysis (LTEA) Assay for Cytochrome P450 7A1 (CYP7A1) using HepaRG (AID 2283496)
In short: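 Using 0.5% DMSO as vehicle and baseline, chemicals were tested in duplicate over an 8-point range from 100 uM on HepaRG cells for 48 h; qRT-PCR signals were normalised to ACTB, GAPDH and POLR2A.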

[17] = read-out: growth arrest and DNA damage 45 (GADD45G), GADD45G (gene 10912); test: LTEA_HepaRG_GADD45G: Life Technologies and Expression Analysis (LTEA) Assay for growth arrest and DNA damage 45 (GADD45G) using HepaRG (AID 2283499)
In short: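 GADD45G transcript level by qRT-PCR (housekeeping-normalized: ACTB, GAPDH, POLR2A) after 48 h chemical treatment of a single HepaRG lot in serum-free induction medium; eight-point half-log series up to 100 uM in 0.5% DMSO, duplicates, up- or down-regulation scored.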

[18] = read-out: Glutathione S-Transferase (GSTA2), GSTA2 (gene 2939); test: LTEA_HepaRG_GSTA2: Life Technologies and Expression Analysis (LTEA) Assay for Glutathione S-Transferase (GSTA2) using HepaRG (AID 2283497)
In short: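 qRT-PCR readout of GSTA2 transcript, normalized to three housekeeping genes, fitted bidirectionally against 0.5% DMSO baseline. Differentiated HepaRG cells received compound for 48 h at 8 concentrations (top 100 uM, half-log steps).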

Chain of Cytochrome P450 2C19 (Homo sapiens) (P33261 whole entry, looked up): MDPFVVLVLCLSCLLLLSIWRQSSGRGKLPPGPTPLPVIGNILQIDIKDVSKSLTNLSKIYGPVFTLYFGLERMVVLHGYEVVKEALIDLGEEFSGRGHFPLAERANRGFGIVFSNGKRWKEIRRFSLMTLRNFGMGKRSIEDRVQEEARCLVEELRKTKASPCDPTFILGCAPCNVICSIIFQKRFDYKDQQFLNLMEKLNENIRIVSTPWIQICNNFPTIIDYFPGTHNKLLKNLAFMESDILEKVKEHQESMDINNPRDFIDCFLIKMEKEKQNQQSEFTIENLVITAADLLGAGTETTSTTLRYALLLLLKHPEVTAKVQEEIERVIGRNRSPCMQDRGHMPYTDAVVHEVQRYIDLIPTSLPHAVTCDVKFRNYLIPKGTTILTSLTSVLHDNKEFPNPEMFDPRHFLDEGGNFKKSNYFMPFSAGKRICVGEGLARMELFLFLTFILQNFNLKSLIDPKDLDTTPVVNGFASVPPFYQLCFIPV
Chain of Cytochrome P450 3A4 (Homo sapiens) (P08684 whole entry, looked up): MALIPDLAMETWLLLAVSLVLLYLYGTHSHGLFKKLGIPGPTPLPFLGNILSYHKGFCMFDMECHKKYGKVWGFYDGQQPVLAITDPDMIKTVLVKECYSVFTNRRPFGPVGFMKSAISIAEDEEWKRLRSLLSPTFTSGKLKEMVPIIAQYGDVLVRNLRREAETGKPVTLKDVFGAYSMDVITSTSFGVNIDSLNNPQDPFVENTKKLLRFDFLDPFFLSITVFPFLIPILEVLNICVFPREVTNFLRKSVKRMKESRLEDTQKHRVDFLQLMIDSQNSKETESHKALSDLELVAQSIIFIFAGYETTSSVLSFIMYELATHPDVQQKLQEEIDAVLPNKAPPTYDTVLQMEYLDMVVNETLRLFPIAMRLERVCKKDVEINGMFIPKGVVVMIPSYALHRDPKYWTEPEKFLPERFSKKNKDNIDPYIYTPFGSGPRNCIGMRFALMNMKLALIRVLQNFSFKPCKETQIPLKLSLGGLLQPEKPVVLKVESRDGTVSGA
Chain of Cytochrome P450 3A7 (Homo sapiens) (P24462 whole entry, looked up): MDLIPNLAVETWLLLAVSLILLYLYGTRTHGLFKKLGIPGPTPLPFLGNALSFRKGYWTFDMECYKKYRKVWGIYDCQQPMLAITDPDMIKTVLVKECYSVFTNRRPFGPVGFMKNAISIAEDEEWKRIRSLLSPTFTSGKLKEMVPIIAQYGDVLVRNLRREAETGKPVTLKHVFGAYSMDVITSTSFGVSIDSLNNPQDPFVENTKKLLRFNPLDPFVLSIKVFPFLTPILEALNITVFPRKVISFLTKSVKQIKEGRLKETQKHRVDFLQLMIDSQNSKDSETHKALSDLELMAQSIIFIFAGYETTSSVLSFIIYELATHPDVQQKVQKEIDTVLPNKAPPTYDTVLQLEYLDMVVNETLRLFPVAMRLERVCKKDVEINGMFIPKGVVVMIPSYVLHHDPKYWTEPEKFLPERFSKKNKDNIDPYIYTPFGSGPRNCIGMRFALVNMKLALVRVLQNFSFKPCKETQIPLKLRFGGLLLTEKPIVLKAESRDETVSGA

Compound: OCCOc1ccccc1
- AC50 [1]: 50 µM (active)
- outcome [2]: inactive
- outcome [3]: inactive
- outcome [4]: inactive
- outcome [5]: inactive
- outcome [6]: inactive
- outcome [7]: inactive
- outcome [8]: inactive
- outcome [9]: inactive
- outcome [10]: inactive
- outcome [11]: inactive
- outcome [12]: inactive
- outcome [13]: inactive
- outcome [14]: inactive
- outcome [15]: inactive
- outcome [16]: inactive
- outcome [17]: inactive

Compound: CNC(=O)Oc1ccccc1OC(C)C
- AC50 [1]: 3.17 µM (active)
- outcome [2]: inactive
- outcome [3]: inactive
- outcome [4]: inactive
- AC50 [5]: 22.2 µM (active)
- outcome [6]: inactive
- AC50 [7]: 0.594 µM (active)
- outcome [8]: inactive
- outcome [9]: inactive
- outcome [10]: inactive
- outcome [11]: inactive
- AC50 [12]: 1.52 µM (active)
- outcome [13]: inactive
- outcome [14]: inactive
- outcome [15]: inactive
- outcome [18]: inactive
- outcome [17]: inactive

Compound: CNC(=O)/C=C(\C)OP(=O)(OC)OC
- outcome [1]: inactive
- outcome [2]: inactive
- outcome [3]: inactive
- outcome [4]: inactive
- outcome [5]: inactive
- outcome [6]: inactive
- outcome [7]: inactive
- outcome [8]: inactive
- outcome [9]: inactive
- outcome [10]: inactive
- outcome [11]: inactive
- outcome [12]: inactive
- outcome [13]: inactive
- outcome [14]: inactive
- outcome [15]: inactive
- outcome [16]: inactive
- outcome [17]: inactive

Compound: CNC(=O)CSP(=S)(OC)OC
- AC50 [1]: 23.1 µM (active)
- outcome [2]: inactive
- outcome [3]: inactive
- outcome [4]: inactive
- outcome [5]: inactive
- outcome [6]: inactive
- outcome [7]: inactive
- outcome [8]: inactive
- outcome [9]: inactive
- outcome [10]: inactive
- outcome [11]: inactive
- outcome [12]: inactive
- outcome [13]: inactive
- outcome [14]: inactive
- outcome [15]: inactive
- outcome [16]: inactive
- outcome [17]: inactive

Compound: CCC(C)(NC(=O)c1cc(Cl)c(C)c(Cl)c1)C(=O)CCl (configuration not stated)
- AC50 [1]: 90.1 µM (active)
- AC50 [2]: 85.4 µM (active)
- AC50 [3]: 81.6 µM (active)
- AC50 [4]: 79.5 µM (active)
- AC50 [5]: 44 µM (active)
- AC50 [6]: 50.2 µM (active)
- AC50 [7]: 88.2 µM (active)
- AC50 [8]: 78.3 µM (active)
- outcome [9]: inactive
- outcome [10]: inactive
- AC50 [11]: 75.7 µM (active)
- AC50 [12]: 82.1 µM (active)
- AC50 [13]: 89.6 µM (active)
- AC50 [14]: 46.5 µM (active)
- AC50 [15]: 74.9 µM (active)
- AC50 [16]: 73.8 µM (active)
- outcome [17]: inactive

Compound: O=C1c2ccccc2C(=O)N1SC(Cl)(Cl)Cl
- outcome [1]: inactive
- outcome [2]: inactive
- outcome [3]: inactive
- outcome [4]: inactive
- outcome [5]: inactive
- outcome [6]: inactive
- outcome [7]: inactive
- outcome [8]: inactive
- outcome [9]: inactive
- outcome [10]: inactive
- outcome [11]: inactive
- outcome [12]: inactive
- outcome [13]: inactive
- outcome [14]: inactive
- outcome [15]: inactive
- outcome [16]: inactive
- outcome [17]: inactive
